Structures are written as SMILES. Inconclusive results are not listed. Where a call stands in place of a potency, no number is given. Activity calls are given as the source filed them. Calls follow the shape of the dose curve; as a rule, active = well fitted inhibition curve with a large enough effect in the repeat runs; inconclusive = weak or mixed curves; inactive = flat fitted curve, though single readings scatter.
Potency is read from the fitted curve at half-maximal effect.

The assay deals with Voltage-gated inwardly rectifying potassium channel KCNH2 (Homo sapiens) (UniProt Q12809). Nature of the assay: Human Ether-a-go-go-Related Gene (hERG) channel small molecule antagonists: fluorescence cell-based qHTS assay (AID 1671200). Also: nearly all actives have a fitted effect of over 50% in size. The conditions noted are these: hERG-U2OS cells, FluxOR thallium flux fluorescence; series mostly up to 76.8 µM. The text has this: National Center for Advancing Translational Sciences [NCATS]
Voltage-gated inwardly rectifying potassium channel KCNH2 (Homo sapiens), sequence (Q12809 whole entry, looked up): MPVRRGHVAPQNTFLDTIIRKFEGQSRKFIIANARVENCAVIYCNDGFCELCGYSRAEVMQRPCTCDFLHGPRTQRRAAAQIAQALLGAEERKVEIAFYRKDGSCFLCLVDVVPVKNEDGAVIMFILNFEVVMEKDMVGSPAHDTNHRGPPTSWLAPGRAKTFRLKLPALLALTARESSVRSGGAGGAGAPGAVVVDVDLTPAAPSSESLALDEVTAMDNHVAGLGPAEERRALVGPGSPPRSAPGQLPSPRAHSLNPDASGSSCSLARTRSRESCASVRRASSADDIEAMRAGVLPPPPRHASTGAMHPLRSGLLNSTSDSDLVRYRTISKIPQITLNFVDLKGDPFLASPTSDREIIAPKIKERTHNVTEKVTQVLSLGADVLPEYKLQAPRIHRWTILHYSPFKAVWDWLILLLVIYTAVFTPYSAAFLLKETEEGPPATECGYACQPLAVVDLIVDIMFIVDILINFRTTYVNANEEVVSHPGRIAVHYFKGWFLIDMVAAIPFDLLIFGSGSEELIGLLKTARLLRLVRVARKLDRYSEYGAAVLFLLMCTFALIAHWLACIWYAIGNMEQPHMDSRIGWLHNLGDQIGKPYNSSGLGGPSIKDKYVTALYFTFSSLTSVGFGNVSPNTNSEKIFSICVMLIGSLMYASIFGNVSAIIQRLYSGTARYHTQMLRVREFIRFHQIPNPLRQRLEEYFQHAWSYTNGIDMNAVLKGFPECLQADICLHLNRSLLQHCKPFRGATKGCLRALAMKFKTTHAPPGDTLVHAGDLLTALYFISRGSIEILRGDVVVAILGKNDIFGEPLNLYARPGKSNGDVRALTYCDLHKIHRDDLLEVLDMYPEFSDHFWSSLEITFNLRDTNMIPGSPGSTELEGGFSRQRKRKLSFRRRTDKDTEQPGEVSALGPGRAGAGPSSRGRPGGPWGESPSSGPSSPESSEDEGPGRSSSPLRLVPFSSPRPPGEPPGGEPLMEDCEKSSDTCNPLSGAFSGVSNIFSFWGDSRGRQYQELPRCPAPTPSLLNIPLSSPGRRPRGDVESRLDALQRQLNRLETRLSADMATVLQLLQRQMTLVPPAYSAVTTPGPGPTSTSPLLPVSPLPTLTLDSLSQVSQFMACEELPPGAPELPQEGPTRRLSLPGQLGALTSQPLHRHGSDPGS
U.S. Environmental Protection Agency [EPA]
National Institutes of Environmental Health Sciences [NIEHS]
National Toxicology Program [NTP]
U.S. Food and Drug Administration [FDA]
Mutations in the hERG channel cause Long QT (LQT) syndrome. LQT syndrome is a cardiac disorder which can cause ventricle arrhythmia and sudden death. Additionally, compounds which block the hERG channel can cause acquired LQT syndrome. Several FDA approved drugs have been removed from the market due to their hERG blocking activity. A cell-based hERG channel inhibition assay can be used to screen chemical compounds that inhibit hERG channel. This assay measures hERG channel activity using thallium ions as surrogate ions to measure potassium into the cells.
Tox21 Assay Protocol Summary:
hERG-U2OS cells were resuspended in culture medium and dispensed into 1536-well, black wall/clear-bottom plates at 1000cells/well/3uL using a Multidrop Combi dispenser (Thermo Fisher, Waltham, MA). After plates were incubated at 37 C overnight, 3 uL of Loading Buffer provided by FluxOR II Potassium Ion Channel Assay kit (Thermo, Carlsbad, CA) was added to each well. The assay plates were then incubated at room temperature in the dark for 1h. […] After the assay plates were incubated at room temperature for 10 min, 1 uL of Stimulus Buffer provided by FluxOR II Potassium Ion Channel Assay kit was added into each well and fluorescence intensity (480nm excitation/540nm emission) was continuously measured for 2 min at 1 second intervals using a Functional Drug Screening System (FDSS) 7000EX kinetic plate reader (Hamamatsu, Japan).
Regarding `Cc1ncc2n1-c1ccc(Cl)cc1C(c1ccccc1F)=NC2`, the Potency entry is “inactive”.

With `ClCCCN1CCN(c2cccc(Cl)c2)CC1`, the Potency is 10.7 µM (active). Consider `CCS(=O)(=O)C(C)(C)S(=O)(=O)CC`, for which the Potency entry was “inactive”. Next, `CCCCC(=O)Cl`: “inactive”; `CCCCCCBr`: “inactive”; `COc1cc(OC)nc(NC(=O)NS(=O)(=O)c2ncccc2OCC(F)(F)F)n1`: “inactive”. For the compound `CCC/C(=N\OCC)C1=C(O)CC(CC(C)SCC)CC1=O` (stereo not given), the Potency entry was “inactive”.

Take `OC(Cn1cncn1)(c1ccc(F)cc1)c1ccccc1F` (stereo not given): the Potency entry was “inactive”. To `ClCCOCOCCCl` belongs “inactive”. To `CCC(C)(C)c1cc(-n2nc3ccccc3n2)c(O)c(C(C)(C)CC)c1` belongs “inactive”. On to `ClCC(Cl)(Cl)Cl`, for which the Potency result was “inactive”. To `O=C(O)C(Br)CBr` (stereo not given) belongs “inactive”. Next, `COP(N)(=S)Oc1ccccc1C(=O)OC(C)C` (stereo not given): “inactive”; `c1cc2c(c(N3CCNCC3)c1)OCCO2`: “inactive”; `O=[N+]([O-])c1ccc(CBr)cc1`: “inactive”.

As for `N#CC(O)c1ccccc1` (stereo not given), the Potency entry was “inactive”. For `CNC(=O)Oc1cccc(C(C)C)c1`, the Potency entry was “inactive”. Next, `CCOC(=O)C1(c2ccccc2)CCN(CCc2ccc(N)cc2)CC1`: 19 µM (active); `CC(=O)Nc1cc([As](=O)(O)O)ccc1O`: “inactive”. To `O=C1CN=C(c2ccccc2)c2cc([N+](=O)[O-])ccc2N1` belongs “inactive”; to `CN1CCC(N(Cc2ccccc2)c2ccccc2)CC1`, 5.35 µM (active); to `CC(C1CC1)C(O)(Cn1cncn1)c1ccc(Cl)cc1` (stereo not given), “inactive”. To `CN/C(=N\[N+](=O)[O-])NCC1CCOC1` (stereo not given) belongs “inactive”.

With `COc1ncc(F)c2nc(S(=O)(=O)Nc3c(F)cccc3F)nn12`, the Potency result was “inactive”. To `C[N+](C)=CCl` belongs “inactive”; to `CC(=O)C(Cl)Cl`, “inactive”. Next, `Nc1ccccc1Cl`: “inactive”. On to `N#CCNCC#N`, for which the Potency result was “inactive”. In the case of `NC(=O)O`, the Potency entry is “inactive”. Next, `O=C(CCN1CC1)OCC(CO)(COC(=O)CCN1CC1)COC(=O)CCN1CC1`: “inactive”; `Oc1c(Cl)cccc1Cl`: “inactive”. For `CC1CCCCC1NC(=O)Nc1ccccc1` (stereo not given), the Potency entry was “inactive”. On to `C1CCC(C2CCCCC2)CC1`, for which the Potency entry was “inactive”. With `N#CC(CCc1ccc(Cl)cc1)(Cn1cncn1)c1ccccc1` (stereo not given), the Potency was 21.9 µM (active). With `N#Cc1ccncc1`, the Potency entry is “inactive”. To `COC(=O)COc1ccc(Cl)cc1Cl` belongs “inactive”. Next, `Nc1cc(Cl)ccc1O`: “inactive”; `Cc1nc(N)nc(N)n1`: “inactive”; `COC(=O)c1ccccc1S(=O)(=O)NC(=O)N(C)c1nc(C)nc(OC)n1`: “inactive”. Next, `CC(C=O)Cc1ccc2c(c1)OCO2` (stereo not given): “inactive”.

Values taken from PubChem BioAssay (Tox21).
